Assay outcomes deposited in PubChem BioAssay by ICCB-Longwood Screening Facility, Harvard Medical School.
VACV E9 pol inh: vaccinia E9 polymerase processive synthesis inhibitors, primary screen, biochemical, absorbance; Vaccinia virus DNA polymerase (E9) processive complex; normalized absorbance, % (no concentration beside the values); in vitro processive DNA synthesis, absorbance read-out; stronger effect = lower value; hit rate 0.94% among 46,000; in the data active = normalized absorbance mostly below about 85%, no sharp cut-off; inactive = mostly above about 86%
Large screens that a line does not name were inactive; ! = not active in a repeat. The sample as a whole holds a higher share of hits than the screen did.

CCOC(=O)c1c(N2C(=O)C=CC2=O)sc2c1CCC(C)C2 (centres undefined)	none
COC(=O)c1ccccc1Oc1ccc(NC(=O)c2ccccc2)cc1	none
O=C(OCC1COc2ccccc2O1)c1cc(F)c(F)c(F)c1F (centres undefined)	none
CN1CCN(C(=O)COc2cc(=O)n(C)c3ccccc23)CC1	none
O=C(Nc1nc2ccccc2s1)c1ccccc1	none
O=C(O)c1oc2ccccc2c1CSc1ccccn1	none
CCOC(=O)c1cnc2ccc(C(=O)OC)cc2c1NCCN(C)C	VACV E9 pol inh 52
CCC(C(=O)Nc1c(-c2ccccc2)nc2cc(C)ccn12)c1ccccc1 (centres undefined)	none
Cc1c(C)n(CC(O)CNC2CCCCC2)c2ccccc12 (centres undefined)	none
CC(C)C(=O)Nc1nnc(-c2ccccc2)s1	VACV E9 pol inh 60
COc1ccc(-c2coc3cc4oc(=O)c(CC(=O)O)c(C)c4cc23)cc1	none
O=C(O)C(Cc1ccccc1)N1C(=O)/C(=C/c2ccccc2)SC1=S (centres undefined)	none
N#Cc1ccc(-c2ccc(Cl)cc2)nc1Cl	none
NC(N)=Nc1nc(-c2ccccc2)c2ccccc2n1	VACV E9 pol inh 51
O=C(Cc1ccccc1)c1ccccc1	none
O=C(NC(C(F)(F)F)C(F)(F)F)OC1CCCC1	none
Cc1conc1NC(=O)CNC(=O)C1CCCCC1	none
Cc1c(C(=O)Nc2ccccc2)sc2ncn(CC(=O)N3CCC(C)CC3)c(=O)c12	none
CCc1cc2c(=O)c(-c3ccc4c(c3)OCO4)coc2cc1O	VACV E9 pol inh 82
OC(CNC1CCCC1)Cn1c2ccccc2c2ccccc21 (centres undefined)	VACV E9 pol inh 80.1
COc1cccc(/C(O)=C2\C(=O)C(=O)N(c3ccccn3)C2c2ccccc2)c1 (centres undefined)	none
Cc1csc2c(N3CC(C)OC(C)C3)ncnc12 (centres undefined)	none
CCc1ccc(OCC(=O)NCCc2ccccc2)cc1	none
O=C(O)c1ccc2c(c1)NC(=O)C1CCCN21 (centres undefined)	VACV E9 pol inh 48
CC1CCN(C(=O)c2cc3c(s2)-c2ccc(Cl)cc2SC3)CC1	none
CCOC(=O)Cn1c2ccc(Cl)cc2c2nc3ccccc3nc21	none
N#Cc1c(N)nc(SCc2ccccc2)c(C#N)c1-c1ccccc1	VACV E9 pol inh 83.0
c1coc(-c2cn3ccc4ccccc4c3n2)c1	VACV E9 pol inh 84.2
CC(C)NC(=O)c1cc2c(s1)-c1ccccc1SC2	none
Nc1ccccc1SCC(=O)N1CCc2ccccc21	VACV E9 pol inh 79
COc1ccc(-c2ccc3ccccc3n2)cc1OC	none
Oc1ccc(C2(c3ccc(O)cc3)CCCC2)cc1	VACV E9 pol inh 53
O=C1CC(Sc2ccccc2C(=O)O)C(=O)N1 (centres undefined)	none
O=C(CSc1c[nH]c2ccccc12)N1CCc2ccccc21	none
Cc1nc(NC2=NCN(Cc3ccccc3)CN2)nc2ccccc12	VACV E9 pol inh 73
CN(CC(O)Cn1c2ccccc2c2ccccc21)S(=O)(=O)c1ccc(Cl)cc1 (centres undefined)	none
CCN(CC)S(=O)(=O)N1CCCC(C(=O)NCc2ccc(C)cc2)C1 (centres undefined)	none
O=C(O)c1ccccc1-c1nn[nH]n1	none
Cc1ccc(S(=O)(=O)Nc2c(-c3ccccc3)c3cc(C)ccc3[nH]c2=O)cc1	none
Cc1nnc(-c2cccc(C(F)(F)F)c2)nc1NC(C)(C)C	none
CN(C)/C=C/C=C1\N=C(c2ccccc2)OC1=O	none
CC(=O)n1c2ccccc2c2nc(N)sc21	VACV E9 pol inh 64
Cn1c(=O)[nH]c(=O)c2c1nc1n2CCCC1c1ccccc1 (centres undefined)	none
O=C(O)c1ccccc1Nc1cccc(C(F)(F)F)c1	VACV E9 pol inh 85!
CC(=O)Nc1ccc(NC(=O)/C=N/O)cc1	none
CC(C)Cn1c2ccccc2c2ccccc21	none
CC1CCCCN1c1nc(-c2ccccc2O)nc2ccccc12 (centres undefined)	none
COc1ccc(C=Nc2ccc(OCC(O)CN3C(C)CCCC3C)cc2)cc1OC (centres undefined)	none
CC(C)Nc1ccc(Nc2ccccc2)cc1	none
CCC12CN3CC(CC)(CN(C1)C3c1c(C)[nH]c3ccccc13)C2=O (centres undefined)	none
COc1ccc(Nc2nc(C(=O)N3CCN(C)CC3)cs2)cc1	none
CN(C)CCNc1cc(-c2cccnc2)nc2ccccc12	VACV E9 pol inh 48
Cn1nccc1Nc1ccc(OC(=O)c2ccnn2C)cc1	none
O=C(Nc1ccccc1)N1CCN(c2ccc(C(F)(F)F)cn2)CC1	none
Cc1cccc(CN2CCC(CNC(=O)c3cc4c(=O)[nH]c5ccc(C)cc5c4s3)CC2)c1	none
Cc1cc(C)c(C(=O)Cn2c(=S)[nH]c3ccccc32)c(C)c1	none
O=C(Nc1cccc2ccccc12)c1ccc(C(F)(F)F)cc1	none
CCOC(=O)c1c(C)oc2c1c(C=NCCc1c[nH]c3ccccc13)c(O)c1ccccc12	none
CCOC(=O)/C(C#N)=C(\C)C1CC1	none
CCOC(=O)c1oc2ccccc2c1NC(=O)c1ccccc1	none
CCN1CN=C(Nc2nc(C)c3cc(C)ccc3n2)NC1	VACV E9 pol inh 49
O=C(NC1CCCC1)C(Sc1ccccc1)c1ccccc1 (centres undefined)	none
CC(NC(=O)CC#N)c1ccccc1 (centres undefined)	none
Cn1c(C(=O)NCCc2ccc(Cl)cc2)cc2c(=O)n(C)c3ccccc3c21	none
CSc1ncc(Cl)c(C(=O)Nc2nnc(SCc3ccc(F)cc3)s2)n1	VACV E9 pol inh 68
Cc1ccccc1NC1=NC(C)(C)CS1	none
CCOC(=O)c1cc(COc2c(Cl)cccc2Cl)on1	none
OC(CNCc1ccc(Cl)cc1Cl)C(F)(F)F (centres undefined)	none
OC(CN1CCNCC1)Cn1c2ccc(Br)cc2c2cc(Br)ccc21 (centres undefined)	VACV E9 pol inh 31.4
COc1ccc(S(=O)(=O)NC2CCCCCC2)cc1C	none
CCOC(=O)C1CCN(S(=O)(=O)c2cccs2)CC1	none
O=C(CSc1ccc(Cl)cc1)N1CCc2c([nH]c3ccccc23)C1C(F)(F)F (centres undefined)	none
COc1cccc2sc(NCc3ccccc3)nc12	none
Cc1c(C(=O)O)oc2ccccc12	none
CCn1cc2c(n1)-c1c(oc(C(=O)N3CCc4ccccc4C3)c1C)CC2	none
CC(C)CCN(C)C1CCN(C(=O)Nc2ccc(Cl)c(Cl)c2)CC1	none
N#CCC(=O)N1CCCC1	none
COc1ccccc1OCCn1cc(/C=C2/SC(=S)NC2=O)c2ccccc21	none
C[n+]1c(/C=C/Nc2ccccc2)sc2ccccc21	VACV E9 pol inh 75
CC(=O)n1c(=O)n(C(C)=O)c2ccccc21	none
Cn1ccc(/C=C2/CCC/C(=C\c3ccn(C)n3)C2=O)n1	none
